The campaign covered roughly 390,000 compounds. About 4,700 (1.2%) were called active. Not shown: some 4% with an inconclusive outcome. Calls come from the whole dose curve; as a rule, active = well fitted inhibition curve with a large enough effect; inconclusive = small, poorly fitted or top-dose-only effect, or another doubt; inactive = no such curve, though single readings can be large or run the other way. This excerpt belongs to a sample that is enriched for actives.
Molecular target: DNA polymerase eta (Homo sapiens) (UniProt Q9Y253)
Sequence (Q9Y253 whole entry, looked up): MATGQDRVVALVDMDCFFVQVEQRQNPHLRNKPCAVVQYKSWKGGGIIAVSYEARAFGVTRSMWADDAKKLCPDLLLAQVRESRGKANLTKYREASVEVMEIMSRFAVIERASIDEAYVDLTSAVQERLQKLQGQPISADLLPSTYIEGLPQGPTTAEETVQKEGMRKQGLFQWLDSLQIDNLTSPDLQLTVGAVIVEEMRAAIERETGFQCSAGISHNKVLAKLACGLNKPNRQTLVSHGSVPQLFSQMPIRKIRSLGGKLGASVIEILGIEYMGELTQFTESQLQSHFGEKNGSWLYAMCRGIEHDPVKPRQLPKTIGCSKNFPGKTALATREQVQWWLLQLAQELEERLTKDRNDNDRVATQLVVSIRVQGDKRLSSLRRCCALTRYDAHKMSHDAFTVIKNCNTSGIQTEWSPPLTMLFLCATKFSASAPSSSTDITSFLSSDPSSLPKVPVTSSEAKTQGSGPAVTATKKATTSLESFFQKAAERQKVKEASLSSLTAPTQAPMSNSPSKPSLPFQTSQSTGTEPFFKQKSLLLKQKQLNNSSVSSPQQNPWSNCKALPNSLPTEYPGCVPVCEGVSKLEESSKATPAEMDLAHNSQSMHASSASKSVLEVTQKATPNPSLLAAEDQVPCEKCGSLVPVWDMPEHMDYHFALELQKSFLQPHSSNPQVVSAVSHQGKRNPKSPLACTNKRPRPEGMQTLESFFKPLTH
Assay: qHTS for Inhibitors of Polymerase Eta
Settings: recombinant Pol eta, fluorescent DNA replication assay; series mostly up to 114 µM; activity change, negative = inhibition: at the top concentration
Outline: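 Pol eta (10 nM) was preincubated with compounds for 15 min at room temperature, after which fluorescent replication substrate (50 nM final) was added to start the reaction. Fluorescence was read kinetically at 0 and 10 min.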
% is set by controls: 0 for no effect and ±100 for the full control effect; potency is the fitted concentration of half-maximal effect.

Activity change, negative = inhibition, inactive:
CCc1nnc(NC(=O)CCC(=O)NCc2ccccc2OC)s1 -7.14%
Cc1c(C)n2c(SCC(=O)N3CCCC3)nnc2[nH]c1=O -18.5%
CCN1CCN(C(c2ccc(C)cc2)c2c(O)cc(C)n(Cc3ccco3)c2=O)CC1 (stereo not drawn) -18.8%
COc1ccc(CNC(=O)c2cc3c(s2)-c2ccccc2OC3)cc1 -11.9%
COc1ccccc1-c1nnc(C2CCN(C(=O)c3ccc(Cl)cc3)CC2)o1 -19.5%
Cc1cc(C)cc(NS(=O)(=O)c2ccc3[nH]cc(C(=O)N4CCCCC4)c(=O)c3c2)c1 -10.1%
Cc1ccc(Cl)cc1-n1ncc2c(N3CCC(C(N)=O)CC3)ncnc21 -16.5%
CC(=O)c1ccccc1OCc1ccc(C(=O)c2ccccc2)cc1 -17.2%
COc1cccc(NC(=O)CSC2=Nc3ccccc3C3=NC(CC(=O)NC4CCCCC4)C(=O)N23)c1 (stereo not drawn) -0.885%
Cc1ccc(C)c(NC(=O)CSC2=Nc3ccccc3N=C(c3ccc(F)cc3)C2)c1 -6.54%
Cn1nnnc1SCc1cc(=O)[nH]c2ccccc12 -4.32%
COc1ccc(C2Sc3ccccc3NC3=C2C(=O)c2ccccc23)c(OC)c1OC (stereo not drawn) -10.5%
Cc1cccc(CC(=O)N2CC(=O)Nc3ccc(F)cc3C2c2ccccc2)c1 (stereo not drawn) -24%
COc1ccc(C2=CC(c3ccccc3Cl)n3nc(-c4ccc(Cl)cc4)nc3N2)cc1 (stereo not drawn) -22.5%
COc1ccc(NC(=O)C(=O)NCc2ccco2)cc1 1.33%
CCOc1ccc(NC(=O)C/C(C)=N/NC(=O)Cc2cccs2)cc1 -8.22%
O=C1/C(=C/c2cccs2)SC(=S)N1C1CCS(=O)(=O)C1 (stereo not drawn) -23.4%
COc1ccc2cc(-c3nc(Cl)c4c5c(sc4n3)CC(C)CC5)c(=O)oc2c1 (stereo not drawn) -7.52%
CCCCN(CCCNC(=O)c1cc(Nc2ccccc2OC)nc2ccccc12)c1ccccc1 -8.91%
COc1ccc(C(=O)Nc2onc3c2CCCC3)cc1 -17.3%
CCOC(=O)C1=C(c2ccccc2)NC(=O)NC1c1cc(OC)c(OC)cc1OC (stereo not drawn) 5.55%
CC1CCN(c2ccc(C(=O)Nc3nnc(C4CC4)s3)cc2[N+](=O)[O-])CC1 -2.8%
CCOc1ccccc1NC(=O)CCn1cnnn1 -19.3%
COc1ccc(Nc2ncc(C(=O)Nc3cc(C)ccc3OC)c3ccccc23)cc1 -16.5%
O=C(CSc1oc(-c2ccco2)nc1S(=O)(=O)c1ccc(Cl)cc1)c1ccccc1 -11%
COc1ccc(Cl)cc1NC(=O)CN(C)Cc1ccc(OC)c(OC)c1 -27.5%
Cn1c(=O)oc2cc(S(=O)(=O)CCC(=O)NCCc3ccc(Cl)cc3)ccc21 -13.5%
O=C(Nc1ccc(C(=O)OCc2cc(=O)n3nc(C4CC4)sc3n2)cc1)c1ccc(F)cc1 3.99%
Cc1cc(C)cc(NC(=O)Cc2csc(C)n2)c1 -1.34%
Cc1cccc(Nc2nc(C)nc(N)c2S(=O)(=O)c2ccccc2)c1 -6.89%
Cn1c(=O)c2c(nc(Oc3ccc(C#N)cc3)n2Cc2ccc(Cl)cc2Cl)n(C)c1=O -8.3%
O=C(CCS(=O)(=O)c1cc(Br)cc2c1N(C(=O)C1CC1)CC2)Nc1ccc(Br)cc1F 4.1%
CCOc1cc(C2c3c(-c4ccc(Br)cc4)n[nH]c3C(=O)N2c2ccc(Cl)cc2)ccc1O (stereo not drawn) -27.5%
Cc1ccc2c(c1)c1c(c(=O)n(-c3ccccc3)c(=O)n1CC(=O)c1ccc(Cl)cc1)n2C -10.5%
Cc1ccccc1NC(=O)Cn1c(=O)n(CC2CCC(C(=O)NCCc3ccccc3)CC2)c(=O)c2ccccc21 (stereo not drawn) -0.383%
Cc1cccc(-n2ncc(C(=O)N3CCc4ccccc4C3)c2C2CCN(C(=O)OC(C)(C)C)CC2)c1 -14.8%
COC(=O)c1ccc(-c2nc3cc(NC(C)=O)ccc3o2)cc1 0.0029%
COc1ccc(Cn2c(C(=O)O)c(CNCCc3cccs3)c3ccc(OC)cc32)cc1 -16.6%
CCc1ccc(NS(=O)(=O)c2ccc3[nH]cc(C(=O)NCCc4cccc(C)c4)c(=O)c3c2)cc1 -14.7%
O=C(N/N=C/c1ccc(OCC2COCCO2)cc1)c1ccc(Br)cc1 (stereo not drawn) -9.88%
CCCOc1cccc(C(=O)Nc2cccc(NC(=O)c3ccc(C(C)(C)C)cc3)c2)c1 -20.1%
COc1ccc2oc(=O)c(-c3cn4c(n3)sc3cc(OC)ccc34)cc2c1 -9.11%
O=Cc1ccc(OCc2cn3ccccc3n2)cc1 -5.21%
O=C(NCC12CC3CC(CC(C3)C1)C2)c1cc2nc(-c3ccccc3)cc(C(F)(F)F)n2n1 0.579%
CCCCCn1c(CCCNC(=O)c2ccccc2OC)nc2ccccc21 -9.44%
O=C(O)CCc1cccnc1 -2.96%
Cc1ccccc1-c1nc2scc(CCNC(=O)C(=O)Nc3ccc(F)cc3F)n2n1 -18.1%
CCCN1CN=C(NS(=O)(=O)c2ccc(NC(C)=O)cc2)NC1 -13.5%
Cc1cccc(C)c1-n1ncc(C(=O)NCCCN2CCCCC2)c1C1CCN(C(=O)OC(C)(C)C)CC1 -12.6%
COC(=O)c1ccc(Cn2c(SCC(=O)N(C)c3ccccc3)nc3ccccc32)cc1 -3.59%

Potency, inactive:
Cc1c(CCC(=O)N[C@@H](CC(C)C)C(=O)O)c(=O)oc2c(C)c3oc4c(c3cc12)CCCC4

Potency, active:
CCOc1ccccc1NC(=O)CSc1ncc(S(=O)(=O)c2ccc(C(C)(C)C)cc2)c(=O)[nH]1 89.1 µM
COc1cc(NS(=O)(=O)c2ccc(N/C=C(\C=O)c3nc4cc(Cl)ccc4o3)cc2)nc(OC)n1 31.6 µM
Cc1ccc(O)c(/C=N/NC(=O)COc2ccc3c(C)cc(=O)oc3c2)c1 50.1 µM
CS(=O)(=O)C1=NN2C(=N)/C(=C\c3ccc(OCCOc4ccccc4)cc3)C(=O)N=C2S1 44.7 µM
O=C(O)CCC(=O)N(Cc1cccs1)Cc1cccs1 20 µM
COc1ccc(C(=O)Nc2nc(-c3ccc(OC)cc3)c(-c3ccc([N+](=O)[O-])cc3)s2)cc1 79.4 µM
O=C(COC(=O)CCC(=O)c1cccs1)NCc1ccco1 7.08 µM
CCOC(CNC(=O)C1CCN(S(=O)(=O)c2ccc3nc4c(c(C(=O)O)c3c2)CC(C)CC4)CC1)OCC (stereo not drawn) 31.6 µM
Cc1ccc(SCC(=O)NC(=O)NCc2ccco2)c(C)c1 14.1 µM
CCCCCCc1cc2cc(-c3nnc(-c4ccccc4)o3)c(=O)oc2cc1O 39.8 µM
CN(C)S(=O)(=O)c1cccc(-c2nn(-c3ccccc3)cc2/C=C2\SC(=S)N(CC(=O)O)C2=O)c1 35.5 µM
CCSC1=C(C#N)C(=O)n2c1cc1c2CCCC1 12.6 µM

Reference: PubChem BioAssay AID588591 (National Center for Advancing Translational Sciences (NCATS), 2011)
